Measurements published in PubChem BioAssay (NCI).
Compounds without any hit were thinned out: in the full panel of roughly 79,000, 15% have a hit. The source made the active and inactive calls. Cut-off read from the data, not from the text of the source: active = growth inhibition above about 70%; inactive = the rest.

Key:
[1] = NCI Yeast Anticancer Drug Screen. Data for the rad52 strain (AID 147);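 note: 0% = growth of vehicle-treated control cultures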; conditions: S. cerevisiae rad52 mutant growth inhibition, active compounds read high
Outline: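 DNA repair-defective yeast; compound exposure; growth scored against vehicle controls.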

[2] = NCI Yeast Anticancer Drug Screen. Data for the wt1 strain (AID 149);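 note: 0% = growth of vehicle-treated wt1 cultures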; conditions: S. cerevisiae wt1 strain (SPY 50644) growth inhibition, active compounds read high
Outline: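 Each compound is tested on wt1 yeast and the loss of growth versus vehicle gives the inhibition value.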

[3] = NCI Yeast Anticancer Drug Screen. Data for the rad50EPP+ strain (AID 151);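 note: 0% = growth of vehicle-treated control cultures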; conditions: S. cerevisiae rad50 mutant strain, active compounds read high
Outline: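 rad50EPP+ yeast treated with test compounds. Readout: growth vs vehicle control.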

[4] = NCI Yeast Anticancer Drug Screen. Data for the rad50 strain (AID 155);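 note: 0% = growth of vehicle-only cultures of the same strain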; conditions: S. cerevisiae rad50 strain growth inhibition, active compounds read high
Outline: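 Vehicle-treated cultures provide the reference for the growth inhibition reported for compound-exposed, repair-deficient yeast.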

[5] = NCI Yeast Anticancer Drug Screen. Data for the mec2-1 strain (AID 157); conditions: S. cerevisiae mec2-1 strain, active compounds read high
Outline: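 Growth inhibition is read against vehicle-treated controls after compound exposure of the mec2-1 yeast strain, which is defective in DNA damage repair or cell cycle control.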

[6] = NCI Yeast Anticancer Drug Screen. Data for the rad14 strain (AID 159);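 note: 0% = growth of vehicle-treated control cultures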; conditions: S. cerevisiae rad14 strain growth inhibition, active compounds read high
Outline: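 Inhibition of growth is reported for a repair-deficient yeast mutant following compound treatment, calculated relative to cultures that received vehicle.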

[7] = NCI Yeast Anticancer Drug Screen. Data for the sgs1 mgt1 strain (AID 161);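 note: 0% = growth of cultures given vehicle only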; conditions: S. cerevisiae sgs1 mgt1 strain, active compounds read high
Outline: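 This yeast growth screen uses a strain with defined DNA-repair lesions; compound-treated growth is compared with vehicle-treated growth.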

[8] = NCI Yeast Anticancer Drug Screen. Data for the CLN2oe strain (AID 163);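 note: 0% = growth of vehicle-only control cultures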; conditions: S. cerevisiae CLN2oe strain, active compounds read high
Outline: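 Compound-treated yeast; growth vs vehicle ctrl = % inhibition. Genetically altered strain (cell-cycle control).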

[9] = NCI Yeast Anticancer Drug Screen. Data for the cln2 rad14 strain (AID 165);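 note: 0% = growth equal to vehicle treated cultures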; conditions: S. cerevisiae cln2 rad14 strain, active compounds read high
Outline: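 Growth inhibition, relative to vehicle-treated controls, is the read-out. The test organism is a yeast strain with defined genetic alterations, cln2 rad14.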

[10] = NCI Yeast Anticancer Drug Screen. Data for the bub3 strain (AID 167); conditions: S. cerevisiae bub3 mutant strain, active compounds read high
Outline: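 Mutant yeast screening strain plus compound; vehicle-treated cultures serve as the 0% inhibition reference.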

[11] = NCI Yeast Anticancer Drug Screen. Data for the wt2 strain (AID 169); conditions: S. cerevisiae wt2 strain growth inhibition, active compounds read high
Outline: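 Compound exposure of yeast; growth compared with vehicle controls; inhibition reported.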

[12] = NCI Yeast Anticancer Drug Screen. Data for the mlh1 strain (AID 171);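 note: 0% = growth of vehicle-treated control cultures of the same strain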; conditions: S. cerevisiae mlh1 strain growth inhibition, active compounds read high
Outline: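 Compounds are applied to a genetically altered yeast strain, and its growth is compared with that of vehicle-treated cultures to give percent inhibition.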

[13] = NCI Yeast Anticancer Drug Screen. Data for the sgs1 strain (AID 173);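 note: 0% = growth of vehicle-only control cultures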; conditions: S. cerevisiae sgs1 mutant, active compounds read high
Outline: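 Compounds applied to genetically altered yeast; growth compared with vehicle-treated cultures to give % inhibition.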

[14] = NCI Yeast Anticancer Drug Screen. Data for the mlh1 rad18 strain (AID 175); conditions: S. cerevisiae mlh1 rad18 strain growth inhibition, active compounds read high
Outline: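 Cells of a genetically altered yeast strain, deficient in DNA damage repair, were treated with compound. Their growth was then compared with that of vehicle-treated cultures to give inhibition.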

[15] = NCI Yeast Anticancer Drug Screen. Data for the rad18 strain (AID 177); conditions: S. cerevisiae rad18 mutant growth inhibition, active compounds read high
Outline: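 Compounds are applied to a repair-deficient yeast strain, and growth is compared with that of vehicle-treated cultures to give percent inhibition.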

[16] = at 5.0 µM (retest, dose inferred, filed as 0.5)
[17] = at 50.0 µM (retest, dose inferred, filed as 5.0)

Measured: growth inhibition

CC(=O)OC1CCC2(C)C(=CCC3C4CCC5(OC6CC(C)CN(C(C)=O)C6C5C)C(C)=C4C(=O)C32)C1 (stereo not drawn)
inactive: [1]; at 1.2 µM 18% | [1]; at 3.7 µM 12% | [1]; at 11.0 µM 57% | [2]; at 1.2 µM 2% | [2]; at 3.7 µM 2% | [2]; at 11.0 µM 28% | [3]; at 1.2 µM -39% | [3]; at 3.7 µM -28% | [3]; at 11.0 µM -7% | [3]; at 33.0 µM 6% | [3]; at 100.0 µM -1% | [4]; at 1.2 µM -49% | [4]; at 3.7 µM -31% | [4]; [16] 0% | [4]; at 11.0 µM 61% | [5]; at 1.2 µM -32% | [5]; at 3.7 µM -32% | [5]; [16] -9% | [5]; at 11.0 µM 3% | [5]; at 50.0 µM 68.4% | [6]; at 1.2 µM -30% | [6]; at 3.7 µM -17% | [6]; at 11.0 µM 50% | [7]; [16] 7% | [7]; at 50.0 µM 69.4% | [8]; at 1.2 µM 1% | [8]; at 3.7 µM -12% | [8]; at 11.0 µM 41% | [9]; [16] 17% | [10]; at 1.2 µM -2% | [10]; at 3.7 µM -23% | [10]; [16] 32% | [10]; at 11.0 µM 24% | [11]; at 1.2 µM -9% | [11]; at 3.7 µM -4% | [11]; at 11.0 µM 53% | [11]; at 100.0 µM 59% | [12]; at 1.2 µM -17% | [12]; at 3.7 µM -21% | [12]; at 11.0 µM 51% | [13]; at 1.2 µM -10% | [13]; at 3.7 µM -9% | [13]; at 11.0 µM 54% | [14]; [16] -10% | [15]; at 1.2 µM -1% | [15]; at 3.7 µM 15%
active: [1]; at 33.0 µM 97% | [1]; at 100.0 µM 96% | [2]; at 33.0 µM 97% | [2]; at 100.0 µM 94% | [4]; at 33.0 µM 94% | [4]; [17] 96% | [4]; at 50.0 µM 83.2% | [4]; at 100.0 µM 95% | [5]; at 33.0 µM 96% | [5]; [17] 98% | [5]; at 100.0 µM 89% | [6]; at 33.0 µM 96% | [6]; at 100.0 µM 89% | [7]; [17] 96% | [8]; at 33.0 µM 98% | [8]; at 100.0 µM 92% | [9]; [17] 98% | [9]; at 50.0 µM 84.2% | [10]; at 33.0 µM 96% | [10]; [17] 98% | [10]; at 50.0 µM 81.2% | [10]; at 100.0 µM 95% | [11]; at 33.0 µM 97% | [12]; at 33.0 µM 96% | [12]; at 100.0 µM 90% | [13]; at 33.0 µM 96% | [13]; at 100.0 µM 93% | [14]; [17] 98% | [14]; at 50.0 µM 76.8% | [15]; at 11.0 µM 75% | [15]; at 33.0 µM 96% | [15]; at 100.0 µM 95%
